Inconclusive results are not listed. Calls of active or inactive are those of the source. The calls were made as follows: active = hit-call score of the fitted dose curve at least 0.9, where 1 is the maximum; inconclusive = response in the unintended direction; inactive = score below 0.9.
target: human Phosphodiesterase 10 (PDE10), PDE10A (gene 10846) (UniProt Q9Y233); assay: NVS_ENZ_hPDE10: NovaScreen (NVS) Enzymatic Assay for human Phosphodiesterase 10 (PDE10) (AID 2283195)
In short: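 Fluorescence readout after mobility-shift separation of substrate and product, 1 h reaction with recombinant human enzyme. Single-concentration duplicates at 25 uM, then concentration-response up to 50 uM for chemicals reaching threshold; DMSO baseline.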

human Phosphodiesterase 10 (PDE10), PDE10A (gene 10846), sequence (Q9Y233 whole entry, looked up): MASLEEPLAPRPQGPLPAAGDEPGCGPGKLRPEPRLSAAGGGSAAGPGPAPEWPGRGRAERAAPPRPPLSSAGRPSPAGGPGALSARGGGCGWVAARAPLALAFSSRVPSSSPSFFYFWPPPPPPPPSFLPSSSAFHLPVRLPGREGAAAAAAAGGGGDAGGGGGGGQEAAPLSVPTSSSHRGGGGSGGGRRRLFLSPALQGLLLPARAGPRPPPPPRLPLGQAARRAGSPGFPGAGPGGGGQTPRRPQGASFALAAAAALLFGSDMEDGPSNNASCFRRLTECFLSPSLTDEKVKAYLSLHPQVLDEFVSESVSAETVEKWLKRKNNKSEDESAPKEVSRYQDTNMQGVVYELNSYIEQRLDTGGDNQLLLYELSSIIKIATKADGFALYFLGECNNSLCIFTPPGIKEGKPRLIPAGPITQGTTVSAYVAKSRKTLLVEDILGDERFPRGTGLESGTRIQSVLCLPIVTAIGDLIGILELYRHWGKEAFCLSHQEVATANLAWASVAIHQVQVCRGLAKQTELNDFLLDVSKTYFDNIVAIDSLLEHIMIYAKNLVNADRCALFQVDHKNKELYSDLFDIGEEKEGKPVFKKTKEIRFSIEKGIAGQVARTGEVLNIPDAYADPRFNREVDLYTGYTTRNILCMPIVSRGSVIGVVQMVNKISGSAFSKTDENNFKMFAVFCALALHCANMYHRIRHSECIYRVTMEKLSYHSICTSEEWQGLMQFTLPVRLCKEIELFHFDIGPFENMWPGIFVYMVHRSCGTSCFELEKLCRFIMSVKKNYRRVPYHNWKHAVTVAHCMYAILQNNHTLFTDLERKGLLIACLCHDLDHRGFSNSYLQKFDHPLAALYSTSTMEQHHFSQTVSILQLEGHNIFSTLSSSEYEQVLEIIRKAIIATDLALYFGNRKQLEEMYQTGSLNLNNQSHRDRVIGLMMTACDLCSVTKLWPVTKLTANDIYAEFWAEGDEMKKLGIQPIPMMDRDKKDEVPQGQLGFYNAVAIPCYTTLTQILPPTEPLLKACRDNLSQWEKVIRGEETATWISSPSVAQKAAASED

Row | Structure (SMILES) | outcome | AC50
1 | O=C1CCCCCCCCCCCN1 | inactive | –
2 | CC1(C)C(=O)N(CO)C(=O)N1CO | – | 46.5 µM (active)
3 | C=C(C)C1CC=C(C)C(OC(C)=O)C1 (stereo not drawn) | inactive | –
4 | CC(=O)OC1CCCCC1 | inactive | –
5 | CCCCOCC(C)O (stereo not drawn) | inactive | –
6 | CC(=O)OC(C)c1ccccc1 (stereo not drawn) | inactive | –
7 | [Cl][Sc]([Cl])[Cl] | – | 1.67 µM (active)
8 | O=C1CCCCCCCCCCC1 | inactive | –
9 | CCCCCC1=CCCC1=O | inactive | –
10 | CCN(CC)c1cccc(C)c1 | inactive | –
11 | Cn1cccc1 | – | 5.59 µM (active)
12 | CCC1(C)C(=O)N(Cl)C(=O)N1Cl (stereo not drawn) | – | 20.7 µM (active)
13 | C=CC(=O)O[C@H]1C[C@@H]2CC[C@@]1(C)C2(C)C | – | 3.57 µM (active)

target: human Phosphoinositide 3-kinase alpha (PI3Ka), PIK3CA (gene 5290) (UniProt P42336); assay: NVS_ENZ_hPI3Ka: NovaScreen (NVS) Enzymatic Assay for human Phosphoinositide 3-kinase alpha (PI3Ka) (AID 2283196)
Sequence (P42336 whole entry, looked up): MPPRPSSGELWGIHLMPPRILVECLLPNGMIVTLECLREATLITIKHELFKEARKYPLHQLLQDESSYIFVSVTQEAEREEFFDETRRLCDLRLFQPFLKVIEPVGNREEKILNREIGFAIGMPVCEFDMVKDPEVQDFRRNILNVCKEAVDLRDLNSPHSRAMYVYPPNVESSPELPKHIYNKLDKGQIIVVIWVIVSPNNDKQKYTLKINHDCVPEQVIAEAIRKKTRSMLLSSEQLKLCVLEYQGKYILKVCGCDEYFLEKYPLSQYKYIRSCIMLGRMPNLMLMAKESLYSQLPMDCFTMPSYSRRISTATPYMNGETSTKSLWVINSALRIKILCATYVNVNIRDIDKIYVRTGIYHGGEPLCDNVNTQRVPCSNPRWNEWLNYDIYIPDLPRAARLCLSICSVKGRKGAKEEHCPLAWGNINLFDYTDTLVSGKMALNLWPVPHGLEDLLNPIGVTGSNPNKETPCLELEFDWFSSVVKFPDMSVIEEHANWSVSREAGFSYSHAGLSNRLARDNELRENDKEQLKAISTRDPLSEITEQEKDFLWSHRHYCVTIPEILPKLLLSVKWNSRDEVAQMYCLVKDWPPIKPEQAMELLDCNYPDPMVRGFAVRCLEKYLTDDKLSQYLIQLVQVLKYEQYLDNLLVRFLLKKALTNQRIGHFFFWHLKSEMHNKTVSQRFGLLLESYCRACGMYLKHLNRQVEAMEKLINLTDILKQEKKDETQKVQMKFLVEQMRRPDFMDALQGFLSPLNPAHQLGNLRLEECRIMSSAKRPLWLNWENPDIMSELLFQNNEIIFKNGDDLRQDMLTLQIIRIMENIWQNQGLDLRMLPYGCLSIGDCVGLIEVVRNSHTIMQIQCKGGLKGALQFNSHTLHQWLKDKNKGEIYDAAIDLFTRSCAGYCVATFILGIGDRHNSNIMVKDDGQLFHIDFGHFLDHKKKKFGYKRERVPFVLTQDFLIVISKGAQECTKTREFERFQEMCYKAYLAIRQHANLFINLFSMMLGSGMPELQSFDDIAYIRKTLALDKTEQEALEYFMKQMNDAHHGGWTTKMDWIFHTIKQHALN
In short: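 Chemicals were first screened at 25 uM in duplicate, then hits were run as concentration series up to 50 uM. Enzyme activity was measured by fluorescence after mobility-shift separation, with loss of signal relative to DMSO taken as activity.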

Row | Structure (SMILES) | AC50 | outcome
14 | C=C(C)C1CC=C(C)C(OC(C)=O)C1 (stereo not drawn) | 25 µM (active) | –
15 | CC(=O)OC(C)c1ccccc1 (stereo not drawn) | – | inactive
16 | C=CC(=O)OCC(C)OCC(C)OCC(C)OC(=O)C=C (stereo not drawn) | – | inactive
17 | Oc1ccc(/C=C/c2cc(O)cc(O)c2)cc1 | – | inactive
18 | O=C1CCCCCCCCCCC1 | – | inactive

target: sheep Cyclooxygenase-1 (Cox1), PTGS1 (gene 443551) (UniProt P05979); assay: NVS_ENZ_oCOX1: NovaScreen (NVS) Enzymatic Assay for sheep Cyclooxygenase-1 (Cox1) (AID 2283239);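 also: actives reduce cyclooxygenase activity so potencies are for inhibitors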
Sequence (P05979 whole entry, looked up): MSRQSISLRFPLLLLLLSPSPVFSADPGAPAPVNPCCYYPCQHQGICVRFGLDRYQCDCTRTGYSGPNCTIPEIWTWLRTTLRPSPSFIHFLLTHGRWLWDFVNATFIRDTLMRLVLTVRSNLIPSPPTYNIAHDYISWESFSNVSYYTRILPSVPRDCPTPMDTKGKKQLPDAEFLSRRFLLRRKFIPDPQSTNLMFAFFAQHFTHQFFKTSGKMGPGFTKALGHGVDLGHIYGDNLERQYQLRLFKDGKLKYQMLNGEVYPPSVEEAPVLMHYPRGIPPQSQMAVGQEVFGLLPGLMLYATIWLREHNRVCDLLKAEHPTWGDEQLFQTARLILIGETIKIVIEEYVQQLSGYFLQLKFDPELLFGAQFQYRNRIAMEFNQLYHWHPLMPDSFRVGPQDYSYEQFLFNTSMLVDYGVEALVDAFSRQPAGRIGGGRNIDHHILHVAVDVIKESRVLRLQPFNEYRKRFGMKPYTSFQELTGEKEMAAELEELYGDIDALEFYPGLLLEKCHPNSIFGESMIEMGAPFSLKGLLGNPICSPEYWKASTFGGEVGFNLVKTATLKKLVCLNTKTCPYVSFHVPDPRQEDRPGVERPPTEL
In short: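 Colorimetric enzyme readout using sheep seminal-vesicle cyclooxygenase-1, measured 0.66 h post-dosing. Single-concentration duplicates at 25 uM first, then concentration series for actives, with DMSO as baseline and plate controls.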

Row | Structure (SMILES) | AC50 | outcome
19 | CCCCCCCCCCCC(C)=O | 31.9 µM (active) | –
20 | COC(OC)(C(=O)c1ccccc1)c1ccccc1 | – | inactive
21 | CC(=O)OC(C)c1ccccc1 (stereo not drawn) | – | inactive
22 | Nc1cccc(N)n1 | – | inactive
23 | CC1=C(O)C(=O)C(C)O1 (stereo not drawn) | – | inactive
24 | Oc1ccc(/C=C/c2cc(O)cc(O)c2)cc1 | 7.5 µM (active) | –
25 | CCCCCC1=CCCC1=O | 25 µM (active) | –
26 | Oc1c(Cl)cc(Cl)c(Cl)c1Cl | – | inactive
27 | Nc1nc(N)nc(-c2ccccc2)n1 | – | inactive
28 | NNS(=O)(=O)c1ccc(Oc2ccc(S(=O)(=O)NN)cc2)cc1 | – | inactive
